Experimental data taken from PubChem BioAssay AID588590 (National Center for Advancing Translational Sciences (NCATS), 2011).
The whole screen tested about 390,000 compounds, of which about 4,000 (1%) were called active. Inconclusive results (about 7%) are left out. This excerpt belongs to a sample that is enriched for actives. A number with no mark means an inactive call. Calls come from the whole dose curve; as a rule, active = well fitted inhibition curve with a large enough effect; inconclusive = small, poorly fitted or top-dose-only effect, or another doubt; inactive = no such curve, though single readings can be large or run the other way.

The compounds below were run against DNA polymerase iota (Homo sapiens) (UniProt Q9UNA4) (assay: qHTS for Inhibitors of Polymerase Iota). Conditions: Pol iota fluorescent replication assay, 10 min; series mostly up to 115 µM; activity, negative = inhibition: at the top concentration.
Source text: DNA polymerases, such as Pol iota, are specifically involved in DNA repair. Pol iota specifically plays an important role in translesion synthesis, where the normal high-fidelity DNA polymerases cannot proceed and DNA synthesis stalls. […] Thus, while pol eta's (and most likely iota's) normal function is to protect humans against the deleterious consequences of DNA damage, under certain conditions they can have deleterious effects on human health. As a consequence, we propose to utilize a high throughput replication assay to identify small molecule inhibitors of pol iota.
In a collaboration between the National Institute of Child Health & Human Development (NICHD) and NIH Chemical Genomics Center, a high-throughput, fluorescent screen was developed to screen the NIH Molecular Libraries Small Molecule Repository (MLSMR). This screen is used to identify inhibitors of pol iota.
NIH Chemical Genomics Center [NCGC]
NIH Molecular Libraries Probe Centers Network [MLPCN]
Assay Submitter (PI): Roger Woodgate, NICHD)
Three microliters of reagents (buffer in column 3 and 4 as negative control and 10 nM Pol iota in columns 1, 2, and 5-48) will be dispensed into 1,536-well black solid-bottomed plate. Compounds (23 nL) will be transferred via Kalypsys pin tool equipped with 1536-pin array. The plates will then be incubated for 15 min at room temperature, and 1 µL substrate (50 nM final concentration) will be added to start the reaction and kinetically read twice at 0 min and 10 min on the Viewlux reader.
Potency is the fitted concentration of half-maximal effect.

Chain of DNA polymerase iota (Homo sapiens) (Q9UNA4 whole entry, looked up): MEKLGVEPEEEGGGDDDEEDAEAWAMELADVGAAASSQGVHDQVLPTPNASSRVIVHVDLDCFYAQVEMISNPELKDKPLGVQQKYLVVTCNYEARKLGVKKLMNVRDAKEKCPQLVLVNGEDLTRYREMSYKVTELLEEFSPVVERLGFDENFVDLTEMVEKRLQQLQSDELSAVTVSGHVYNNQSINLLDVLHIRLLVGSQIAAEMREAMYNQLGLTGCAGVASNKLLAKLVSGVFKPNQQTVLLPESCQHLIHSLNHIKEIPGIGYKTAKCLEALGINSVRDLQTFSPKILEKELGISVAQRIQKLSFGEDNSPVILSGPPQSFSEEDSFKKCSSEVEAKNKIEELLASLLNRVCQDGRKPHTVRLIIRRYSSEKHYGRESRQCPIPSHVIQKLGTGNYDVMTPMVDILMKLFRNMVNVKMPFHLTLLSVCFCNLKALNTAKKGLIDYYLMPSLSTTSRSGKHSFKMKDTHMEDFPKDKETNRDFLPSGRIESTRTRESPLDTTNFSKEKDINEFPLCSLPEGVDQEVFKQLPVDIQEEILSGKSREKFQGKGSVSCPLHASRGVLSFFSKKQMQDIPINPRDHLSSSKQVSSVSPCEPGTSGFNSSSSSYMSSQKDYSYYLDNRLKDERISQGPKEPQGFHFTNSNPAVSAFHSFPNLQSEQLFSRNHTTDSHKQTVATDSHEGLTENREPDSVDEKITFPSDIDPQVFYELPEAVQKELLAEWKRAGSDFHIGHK

Structure (SMILES)	activity, negative = inhibition [%]	Potency
COc1cccc(CNC(=O)CSc2c3c(nc4cc(Cl)ccc24)CCCC3)c1	25.5	
O=C(CSc1nc(Nc2ccc(F)c(F)c2)c2ccccc2n1)c1ccc(Cl)cc1	14.1	
O=C(Nc1ccccc1Cl)/C(Cl)=C(\Cl)S(=O)c1ccccc1 (stereo not given)		12.6 µM (active)
CC1CCN(C(=O)CCc2nnc3ccc(NCc4ccco4)nn23)CC1	19.1	
CCOC(=O)CNC(=O)c1cc2c(=O)n3cccc(C)c3nc2s1	5.79	
COc1ccc(OC)c2sc(N3CCN(C(=O)C4COc5ccccc5O4)CC3)nc12 (stereo not given)	11.7	
CCCN1CCN(CCCNC(=O)c2cnn(-c3ccc(C)cc3)c2-n2cccc2)CC1	15	
N#Cc1cccc(OC(=O)c2ccc3c(=O)n4c(nc3c2)CCC4)c1		20 µM (active)
CCOC(=O)c1cccc(NC(=O)C(Cc2ccccc2)NS(=O)(=O)c2cccc3nsnc23)c1 (stereo not given)	39.6	
CCCCC(CCCC)c1ccc(C=Nc2ccc(/C=C/c3ccnc4ccccc34)cc2)cc1	-7.99	
CCOc1ccc(N(C)S(=O)(=O)c2cc(-c3cnc(C)o3)ccc2OC)cc1	10.1	
O=C(COC(=O)c1cccc(Br)c1)Nc1cccc2c1C(=O)c1ccccc1C2=O	52.3	
CCN(CC)c1cc(NC2CCCCC2)c2c3c(onc13)-c1ccccc1C2=O	36	
COc1cc2nc(N3CCCN(C)CC3)nc(NC3CC3)c2cc1OC	28.6	
OCCN1CCOCCOCCN(CCO)CCN(CCO)CC1	10.2	
O=C(CN1C(=O)COc2ccccc21)Nc1ccc(F)cc1	25.2	
NC1=NC(c2cc(F)cc(F)c2)n2c(nc3ccccc32)N1 (stereo not given)	4.72	
CC(=O)c1ccc[n+](C(C)CCC(C)[n+]2cccc(C(C)=O)c2)c1 (stereo not given)	64	
Cc1ccc(-n2ncc3c(=O)n(-c4ccc(C)c(C)c4)c(-c4ccco4)nc32)cc1	24.7	
COc1ccc(C2Sc3ccccc3NC3=C2C(=O)c2ccccc23)c(OC)c1OC (stereo not given)	19.2	
COc1ccc2[nH]c(=O)c(CNc3ccc(C)c(C)c3)cc2c1	6.15	
CN(Cc1ccccc1)c1ccc(/C=C/c2ccnc3ccccc23)cc1	0.933	
CSc1cccc(NC(=O)CN2C(=O)CCc3cc(S(=O)(=O)N4CCCCC4)ccc32)c1	-12.3	
CCN(CC)CCNC(=O)Cn1ncc2c3ccccc3n(Cc3ccccc3C)c2c1=O	20.6	
Cc1cccn2c(=O)c3cc(C(=O)NC(C)c4ccccc4)c(=N)n(CCCO)c3nc12 (stereo not given)	5.28	

Structure (SMILES)	activity, negative = inhibition [%]	Potency
CCSc1nnc2c(n1)OC(c1ccc(OCC(=O)O)cc1)Nc1ccccc1-2 (stereo not given)	-9.22	
CCC(C)(C)NC(=O)c1cc([N+](=O)[O-])ccc1N1CCCCC1	12	
CCNC(=O)Cn1nc(C)n2c(cc3c(OC)cccc32)c1=O	2.21	
COc1ccc(C(CCN2CCOCC2)c2c(OC)cc(OC)c3c2OC(=O)CC3c2ccc(OC)cc2)cc1 (stereo not given)	-4.09	
Cc1ccc(S(=O)(=O)CCC(=O)OCC(=O)N(C)C2CCS(=O)(=O)C2)cc1 (stereo not given)	22.2	
O=C(COc1ccccc1C(=O)Nc1ccccc1)Nc1cccc(F)c1	3.23	
CCOC(=O)N1CCC(N2Cc3cccc(C(=O)Nc4ccc(S(=O)(=O)N(CC)CC)cc4)c3C2=O)CC1		79.4 µM (active)
O=C(OCc1cc(=O)n2nc(C3CC3)sc2n1)c1ccccc1Cl	0.645	
Cc1ccc2[nH]c3c(=O)n(CC(=O)NC(C)C)ncc3c2c1	-5.61	
CCc1nn(CC(=O)N2CCN(CC)CC2)c(=O)c2cccn12	-19.7	
N#Cc1c(N2CCCCC2)nc(N)c2c(N)nc(SCC(=O)O)cc12		7.08 µM (active)
COc1ccccc1N1CCN(C(=O)C2Cc3ccccc3CN2C(=O)c2ccco2)CC1 (stereo not given)	-9.63	
S=c1[nH]nc(-c2cc(-c3ccccc3)n[nH]2)n1/N=C/c1c2ccccc2cc2ccccc12		20 µM (active)
CCc1ccc(NC(=O)c2sc3nc4c(cc3c2N)CN(CC)CC4)cc1	7.62	
CCC(=O)N1CCc2cc(Br)cc(S(=O)(=O)CCC(=O)NCCc3ccc(OC)c(OC)c3)c21	14.3	
COc1ccc(N2CCN(Cc3nc4c(c(=O)[nH]c(=O)n4C)n3Cc3ccc(Cl)cc3)CC2)cc1	25.9	
CCOc1cc(-c2nnc(SCC(=O)NC3CCCCC3)nc2-c2ccc(OC)c(OCC)c2)ccc1OC	26.3	
Cc1noc(C)c1S(=O)(=O)Nc1ccc(C(=O)N2CCN(c3ccc(F)cc3)CC2)cc1		79.4 µM (active)
COC1=C/C(=C/c2c(N)n3nc(CC(=O)N4CCOCC4)sc3nc2=O)C=CC1=O		22.4 µM (active)
Cc1ccccc1-c1nnc(SCC(=O)NCc2ccc3c(c2)OCO3)n1C	15.5	
Cc1ccc(C(=O)N/C(=C\c2ccco2)C(=O)N2CCSCC2)cc1C	21.8	
CCOC(=O)c1c(C)[nH]c2c1-c1ccccc1C(=O)C2=O		1.41 µM (active)
N#Cc1ccc[n+](CC(=O)c2ccc(O)c(O)c2)c1		0.891 µM (active)
CC(C)CC(NS(=O)(=O)c1ccc2c(c1)oc(=O)n2C)C(=O)NCc1ccccc1Cl (stereo not given)	-6.47	
COc1ccc(OC)c(-n2nnc(-c3nc(-c4cc(OC)c(OC)c(OC)c4)no3)c2C)c1	-9.96	

Structure (SMILES)	activity, negative = inhibition [%]	Potency
COc1ccc(Cl)cc1S(=O)(=O)N1CCN(CC(=O)C(C)(C)C)CC1	-2.4	
O=C(Nc1cccc(F)c1)c1cc(-c2ccco2)nc2ccccc12		50.1 µM (active)
CC1=C(C(=O)OCc2ccc(C)cc2)C(c2ccccc2Cl)CC(=O)N1 (stereo not given)	0.135	
COc1ccccc1CNc1nc2ccc(Cl)cc2n2cnnc12	2.76	
CCc1nc2nc(C)cc(Nc3ccc(F)c(Cl)c3)n2n1	22.8	
CCOc1ccccc1CNC(=O)c1ccc(-n2c(C)cc3c2CCC(C)C3)cc1 (stereo not given)	1.98	
O=C(COc1ccc(-n2cnnn2)cc1)Nc1ccccc1Cl		79.4 µM (active)
Cc1nnc(SCC2=C(C(=O)O)N3C(=O)C(NC(=O)Cn4nc(C)c(Cl)c4C)C3SC2)s1 (stereo not given)	-26.5	
Cc1c(C)n(Cc2ccc(Cl)cc2)c2ccc(C(=O)NCCc3ccc(S(N)(=O)=O)cc3)cc12	-6.81	
CCN(CCCNC(=O)c1cc2cc3cc(OC)ccc3nc2s1)c1ccccc1	39.3	
O=[N+]([O-])c1ccc(COc2ccccc2CN2CCOCC2)cc1	35.4	
COc1ccc(-c2nc3sc(CCNS(=O)(=O)c4ccc(F)c(C)c4)c(C)n3n2)cc1	12.4	
COc1cccc(CNC(=O)c2nnn(CC(=O)Nc3cc(Cl)ccc3C)c2N)c1		50.1 µM (active)
Cc1cc(C)cc(OCC(=O)Nc2c(C(=O)c3ccccc3)oc3ccccc23)c1	13.4	
CN(Cc1ccccc1)c1ncnc2onc(-c3ccc(F)cc3)c12	-14.9	
O=c1[nH]n2c(=O)c3c([nH]c2c1N=Nc1ccccc1)CCC3		50.1 µM (active)
COC(=O)c1cc2occc2n1Cc1nc(-c2ccc(C)cc2)oc1C	-13.4	
O=C1C[C@H]2C=CCc3cccc(c32)CN1Cc1ccccc1	2.61	
COc1cc(NS(=O)(=O)c2ccc3c(c2)OCC(C(=O)N2CCCC2)O3)cc(OC)c1 (stereo not given)	8.22	
COc1ccccc1CCNC(=O)c1cccn1-c1nnc(N2CCCCC2)s1	3.68	
Cc1cc(C=O)c(C)n1-c1ccc(NC2CCCCC2)c([N+](=O)[O-])c1	-6.87	
Cc1cc(/C=C2\SC(=O)N(C)C2=O)c(C)n1-c1cccc(C(=O)O)c1		17.8 µM (active)
CCCC(=O)n1nc(-c2ccccc2)nc1N		79.4 µM (active)
Cc1nn(-c2nc(-c3ccccc3)cc(C(F)(F)F)n2)c(C)c1Cl	3.75	
CC1CCN(c2ccc([N+](=O)[O-])cc2C(N)=O)CC1	0.643	

Structure (SMILES)	activity, negative = inhibition [%]	Potency
COc1cc(O)c2c(=O)c3c(O)c(O)ccc3oc2c1OC	-4.12	
CC(=O)c1cc(NC(=O)c2ccccc2)c(=O)oc1/C=C/N(C)C	23.6	
CN(CCOc1ccccc1)C(=O)c1cc(COc2c(F)cccc2F)on1	18.1	
CN(C(=O)COC(=O)c1cc(-c2ccco2)nc2ccccc12)C1CCS(=O)(=O)C1 (stereo not given)		3.55 µM (active)
CCOc1ccccc1NC(=O)Cn1c2ncccc2c(=O)n1-c1ccc(C)c(C)c1	8.51	
COc1cc(NC(=O)c2nc3ccccc3nc2C)cc(OC)c1OC	33.3	
Cc1cc(C)c2oc(C(=O)Nc3ccc(S(=O)(=O)N4CCCCCC4)cc3)cc(=O)c2c1	5.81	
Cc1oc2c(c1C(=O)N1CCOCC1)C(=O)c1ccccc1C2=O	-7.65	
Cn1c(=O)oc2cc(S(=O)(=O)CCC(=O)NCCc3ccc(Cl)cc3)ccc21	21.8	
CCCCOc1ccc(C(=O)NO)cc1	20.2	
Cc1ccc(C)c2sc(NC(=O)c3ccc(S(=O)(=O)N4CCCC4)cc3)nc12	13.9	
Cc1nc2nc(SCC(=O)NCc3ccco3)nn2c(C)c1Cc1ccccc1		50.1 µM (active)
CCN(CCCNC(=O)c1cc(Nc2ccc(OC)cc2)nc2ccccc12)c1cccc(C)c1	17.7	
C=CCC1=C/C(=C\c2c(N)n3nc(CC(=O)N4CCOCC4)sc3nc2=O)C=C(OC)C1=O		22.4 µM (active)
CC(=O)N(C1=C(Cl)C(=O)c2ccccc2C1=O)c1ccc(C(=O)O)cc1		3.16 µM (active)
COc1ccc(NC(=O)C2CCN(c3ccc(Sc4ccc(C)cc4)nn3)CC2)c(OC)c1	7.33	
COc1ccc(Cl)cc1NC(=O)CCS(=O)(=O)c1ccc(Br)cc1		56.2 µM (active)
CCCCCn1c(CCNC(=O)c2ccc(F)cc2)nc2ccccc21	17.1	
CCOc1ccc(CNC(=O)C2CCCN(S(=O)(=O)N(CC)c3ccc(OCC)cc3)C2)cc1 (stereo not given)	-9.13	
CCOc1ccccc1N(CC)C(=O)Nc1cn(C)c(=O)c2ccccc12	28.1	
Cc1ccc(-c2nnc(Nc3ccc(C(=O)N(C)C)cc3)c3ccccc23)cc1S(N)(=O)=O	-7.39	
CCOC(=O)c1cccc(NC(=O)c2cc(S(=O)(=O)N3CCCC(C)C3)cn2C)c1 (stereo not given)	3.29	
CCc1nc2cccnc2n1-c1ccc(CC(=O)Nc2c(C)cccc2C)cc1	7.57	
CCOc1ccccc1NC(=O)CCc1nnc2ccc(NCc3ccco3)nn12		50.1 µM (active)
CCCOC(=O)c1c(NC(=O)c2cc3nc(-c4ccc(OC)cc4)cc(C(F)(F)F)n3n2)sc2c1CCCC2	-29	
